From PubChem BioAssay (NCI)
This is part of a sample that, as a whole, favours compounds with a hit. Of some 79,000 tested, about 15% had one in any assay. Values without a mark were called inactive. Active and inactive are the calls of the source. No stated cut-off is given here; in the data, active means growth inhibition above about 70%; inactive means the rest.

Test: NCI Yeast Anticancer Drug Screen. Data for the sgs1 mgt1 strain (AID 161);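 further: 0% = growth of cultures given vehicle only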
Conditions: S. cerevisiae sgs1 mgt1 strain, at 50.0 µM (retest, dose inferred, filed as 5.0), hits give high values
How it was run: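 Compounds are added to genetically altered yeast, and growth is compared with cultures given vehicle alone to give percent inhibition.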
For `Cc1ccc2c(c1)CC1(C2)Cc2ccc(C)cc2C1=O` (stereo not given), the growth inhibition was 75% (active). Work on `NC1=CC(=O)c2ccccc2C1=O` yielded a growth inhibition of 57%. `CCCCC(CC(=O)O)c1ccc(Cl)cc1` (stereo not given) gave a growth inhibition of 5%. With `OCCOCCO[P+]1(OCCOCCO)n2c3ccc2C(c2ccccc2)=C2C=CC(=N2)C(c2ccccc2)=c2ccc(n21)=C(c1ccccc1)C1=NC(=C3c2ccccc2)C=C1` the growth inhibition was 98% (active). In the case of `Clc1ccc2[nH]c(-c3ccccc3)c(-c3ccccn3)c2c1`, the growth inhibition is reported as 98% (active). Work on `COc1cc(NS(C)(=O)=O)ccc1Nc1c2ccccc2nc2ccccc12` yielded a growth inhibition of 44%. For `COC1/C=C/OC2(C)Oc3c(C)c(O)c4c(c3C2=O)C(=O)C=C(NC(=O)/C(C)=C\C=C\C(C)C(OC=O)C(C)C(O)C(C)C(OC(C)=O)C1C)C4=O` (stereo not given), the growth inhibition was 29%. In the case of `COc1ccc(CN(C)c2c(C)ccc3ccccc23)cc1`, the growth inhibition is reported as 78% (active). For `CCOC(=O)c1c(-c2ccccc2)csc1NC(=O)CBr`, the growth inhibition was 99% (active). `Nc1nc2nc(I)[nH]c2c(=O)[nH]1` gave a growth inhibition of 9%. With `CC(CN(CC(=O)O)CC(=O)O)N(CC(=O)O)CC(=O)O.[Cl][Pd][Cl]` (stereo not given) the growth inhibition was 92% (active). With `COC(=O)c1nc(=S)[nH]c(C(=O)OC)c1C(=O)c1ccc2ccccc2c1` the growth inhibition was 97% (active). With `O=C(Nc1ccccc1)OCCc1ccc(Br)cc1` the growth inhibition was -11%. In the case of `O=C(CCN1CCCCC1)/C(=C\c1ccc(Cl)cc1)c1ccccc1`, the growth inhibition is reported as 100% (active). `FC(F)(F)c1nc(S)cc(=S)[nH]1` gave a growth inhibition of 26%. With `CCCCC(=O)N/N=C/c1ccc([N+](=O)[O-])s1` the growth inhibition was 95% (active). With `CSC(=S)N/N=C(\C)c1nccnc1C` the growth inhibition was 98% (active). `CC(=O)Oc1cc2c(cc1OC(C)=O)OCC(c1ccccc1)C2` (stereo not given) gave a growth inhibition of 60%. For `O=Cc1ccc(O)c2ccccc12`, the growth inhibition was 85% (active). For `CC(=O)N(C1=C(Cl)C(=O)c2ccccc2C1=O)c1ccc(Cl)cc1`, the growth inhibition was 99% (active). Work on `Cn1c2c(c3ccccc31)CCN1C[C@@H]3CCCC[C@H]3C[C@@H]21` yielded a growth inhibition of -1%. `CCOc1ncc(Cl)c(OCC)n1` gave a growth inhibition of -6%. `C=C1C(=O)OC2C1CC1OC2C(C)CCC/C(C)=C\CCC1(C)O` (stereo not given) gave a growth inhibition of 34%. With `CCCCN(CCCC)CCC(O)(c1ccc(OC)c2ccccc12)C(O)(CCN(CCCC)CCCC)c1ccc(OC)c2ccccc12` (stereo not given) the growth inhibition was 99% (active). In the case of `CS/C(N)=N/NC(=O)CCC(=O)Nc1cc(Cl)c(Cl)cc1Cl`, the growth inhibition is reported as 16%. `COc1ccc(OC)c(N=Nc2c(C)[nH]n(C(N)=S)c2=O)c1` gave a growth inhibition of 34%. Work on `O=C(CC(=O)c1ccccc1)CC1(O)CCCCC1` yielded a growth inhibition of 34%. For `Nc1ccc2ccccc2c1Cc1c(O)ccc2ccccc12`, the growth inhibition was 98% (active). With `CC[n+]1c(/C=C/c2cc(C(=O)OC)n3c2sc2ccccc23)sc2ccccc21` the growth inhibition was 99% (active). For `O=CNc1ccc2c(c1)Cc1cc(NC=O)ccc1-2`, the growth inhibition was 82% (active). In the case of `O=C1CC(c2ccccc2)C(=O)N2C(=O)CC(c3ccccc3)C(=O)N12` (stereo not given), the growth inhibition is reported as 8%. Work on `CN1CCN(CCOC(=O)N2c3ccccc3Sc3ccccc32)CC1` yielded a growth inhibition of 2%. With `COc1nc(Nc2ccc(/C=C/c3ccc(Nc4nc(OC)nc(N(CCO)CCO)n4)cc3S(=O)(=O)O)c(S(=O)(=O)O)c2)nc(N(CCO)CCO)n1` the growth inhibition was 51%. `NNC(=O)NN=C(c1ccccc1)c1ccccc1` showed a growth inhibition of 0%. With `CCOC(=O)C(Br)C(Br)c1cccc([N+](=O)[O-])c1` (stereo not given) the growth inhibition was 100% (active). `CCCCCCC(O)C(CO)CCCCC` (stereo not given) showed a growth inhibition of 62%. `Oc1c(Br)c(Br)c(O)c(Br)c1Br` gave a growth inhibition of 58%. With `CC(=O)n1nc2c(c1CC(C)C)C(=O)C(Nc1ccccc1)=CC2=O` the growth inhibition was 100% (active). Compound `CC(C)(CCBr)[N+](=O)[O-]` has a growth inhibition of -62%. In the case of `Nc1ccccc1SCc1csc(-c2ccc(Cl)cc2)n1`, the growth inhibition is reported as 98% (active).

Same assay, conditions: S. cerevisiae sgs1 mgt1 strain, at 50.0 µM, hits give high values
With `Cc1ccc2c(c1)CC1(C2)Cc2ccc(C)cc2C1=O` (stereo not given) the growth inhibition was 54.3%. With `NC1=CC(=O)c2ccccc2C1=O` the growth inhibition was 85.2% (active). `CCCCC(CC(=O)O)c1ccc(Cl)cc1` (stereo not given) gave a growth inhibition of 40.6%. With `OCCOCCO[P+]1(OCCOCCO)n2c3ccc2C(c2ccccc2)=C2C=CC(=N2)C(c2ccccc2)=c2ccc(n21)=C(c1ccccc1)C1=NC(=C3c2ccccc2)C=C1` the growth inhibition was 92% (active). In the case of `Clc1ccc2[nH]c(-c3ccccc3)c(-c3ccccn3)c2c1`, the growth inhibition is reported as 97.7% (active). Compound `COc1cc(NS(C)(=O)=O)ccc1Nc1c2ccccc2nc2ccccc12` has a growth inhibition of 37.2%. With `COC1/C=C/OC2(C)Oc3c(C)c(O)c4c(c3C2=O)C(=O)C=C(NC(=O)/C(C)=C\C=C\C(C)C(OC=O)C(C)C(O)C(C)C(OC(C)=O)C1C)C4=O` (stereo not given) the growth inhibition was 52.5%. `COc1ccc(CN(C)c2c(C)ccc3ccccc23)cc1` showed a growth inhibition of 23.3%. For `CCOC(=O)c1c(-c2ccccc2)csc1NC(=O)CBr`, the growth inhibition was 52.5%. In the case of `Nc1nc2nc(I)[nH]c2c(=O)[nH]1`, the growth inhibition is reported as -5.25%. With `CC(CN(CC(=O)O)CC(=O)O)N(CC(=O)O)CC(=O)O.[Cl][Pd][Cl]` (stereo not given) the growth inhibition was 82% (active). For `COC(=O)c1nc(=S)[nH]c(C(=O)OC)c1C(=O)c1ccc2ccccc2c1`, the growth inhibition was 93.3% (active). With `O=C(Nc1ccccc1)OCCc1ccc(Br)cc1` the growth inhibition was 14.4%. With `O=C(CCN1CCCCC1)/C(=C\c1ccc(Cl)cc1)c1ccccc1` the growth inhibition was 99.3% (active). Compound `FC(F)(F)c1nc(S)cc(=S)[nH]1` has a growth inhibition of -5.45%. For `CCCCC(=O)N/N=C/c1ccc([N+](=O)[O-])s1`, the growth inhibition was 94.5% (active). For `CSC(=S)N/N=C(\C)c1nccnc1C`, the growth inhibition was 98.7% (active). In the case of `CC(=O)Oc1cc2c(cc1OC(C)=O)OCC(c1ccccc1)C2` (stereo not given), the growth inhibition is reported as 76.5% (active). With `O=Cc1ccc(O)c2ccccc12` the growth inhibition was 75.6% (active). With `CC(=O)N(C1=C(Cl)C(=O)c2ccccc2C1=O)c1ccc(Cl)cc1` the growth inhibition was 99.2% (active). In the case of `Cn1c2c(c3ccccc31)CCN1C[C@@H]3CCCC[C@H]3C[C@@H]21`, the growth inhibition is reported as 74.4% (active). For `CCOc1ncc(Cl)c(OCC)n1`, the growth inhibition was -28.2%. In the case of `C=C1C(=O)OC2C1CC1OC2C(C)CCC/C(C)=C\CCC1(C)O` (stereo not given), the growth inhibition is reported as 94.1% (active). With `CCCCN(CCCC)CCC(O)(c1ccc(OC)c2ccccc12)C(O)(CCN(CCCC)CCCC)c1ccc(OC)c2ccccc12` (stereo not given) the growth inhibition was 99.6% (active). With `CS/C(N)=N/NC(=O)CCC(=O)Nc1cc(Cl)c(Cl)cc1Cl` the growth inhibition was -10.2%. For `COc1ccc(OC)c(N=Nc2c(C)[nH]n(C(N)=S)c2=O)c1`, the growth inhibition was 80.7% (active). In the case of `O=C(CC(=O)c1ccccc1)CC1(O)CCCCC1`, the growth inhibition is reported as 79.9% (active). With `Nc1ccc2ccccc2c1Cc1c(O)ccc2ccccc12` the growth inhibition was 98.9% (active). In the case of `CC[n+]1c(/C=C/c2cc(C(=O)OC)n3c2sc2ccccc23)sc2ccccc21`, the growth inhibition is reported as 99.2% (active). In the case of `O=CNc1ccc2c(c1)Cc1cc(NC=O)ccc1-2`, the growth inhibition is reported as 91.4% (active). `O=C1CC(c2ccccc2)C(=O)N2C(=O)CC(c3ccccc3)C(=O)N12` (stereo not given) gave a growth inhibition of 1.35%. Work on `CN1CCN(CCOC(=O)N2c3ccccc3Sc3ccccc32)CC1` yielded a growth inhibition of 45.5%. Compound `COc1nc(Nc2ccc(/C=C/c3ccc(Nc4nc(OC)nc(N(CCO)CCO)n4)cc3S(=O)(=O)O)c(S(=O)(=O)O)c2)nc(N(CCO)CCO)n1` has a growth inhibition of 45.8%. Work on `NNC(=O)NN=C(c1ccccc1)c1ccccc1` yielded a growth inhibition of 11.4%. For `CCOC(=O)C(Br)C(Br)c1cccc([N+](=O)[O-])c1` (stereo not given), the growth inhibition was 99.7% (active). `CCCCCCC(O)C(CO)CCCCC` (stereo not given) showed a growth inhibition of 45.5%. For `Oc1c(Br)c(Br)c(O)c(Br)c1Br`, the growth inhibition was 94.5% (active). In the case of `CC(=O)n1nc2c(c1CC(C)C)C(=O)C(Nc1ccccc1)=CC2=O`, the growth inhibition is reported as 80.2% (active). With `CC(C)(CCBr)[N+](=O)[O-]` the growth inhibition was 8.35%. With `Nc1ccccc1SCc1csc(-c2ccc(Cl)cc2)n1` the growth inhibition was 98.5% (active).
